TPT1 inh: C. albicans TPT1 enzyme inhibition | AID 1962 | 0.81% of 300,000 active | inhibition, % at 5 µM | recombinant caTPT1, FP RNA substrate dephosphorylation;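 active = inhibition above the mean of all tested compounds plus 3 SD, set per screening campaign, cut at about 24% in these data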
Rpn11 block: inhibitors of human proteasome Rpn11; O00487; human 26S proteasome, Ub4-pepOG fluorescence polarization; 20S core pre-blocked with epoxomicin; inhibition, % at 20 µM; 0.59% of 360,000 active;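 active = inhibition at 20 µM, scaled to each plate's controls, above about 33%, limit read from the data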
HNF4A DNA FP: change in binding of human HNF4 alpha to DNA; P41235; HNF4a-FITC DNA binding, fluorescence polarization, 1 h; activity change, % at 10 µM; 0.3% of 360,000 active; in the data active = activity change above about 30%, passing the limit was not always enough
Myeloid diff 2: compounds promoting myeloid differentiation; AID 624256; ER-HoxA9 myeloid progenitors, lysozyme-GFP differentiation, flow cytometry; 1% of 360,000 active; calls only at 10 µM;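 active = normalized GFP-positive differentiation at or above the plate's own cutoff, the solvent-only control mean plus 3 SD; inconclusive = no clear call, values can overlap the other calls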;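 note: cells exposed to compound for four days before flow analysis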
Rpn11 confirm: Rpn11 inhibition confirmation, single concentration | inhibition, % at 20 µM | 29% of 1,900 active | purified human 26S proteasome, Ub4-pepOG fluorescence polarization; proteasome pretreated with epoxomicin | shares compounds with Rpn11 block
MMP-2 counter: blocks human MMP-2, flagging nonselective RPN11 hits | shares compounds with Rpn11 block | recombinant MMP-2, FRET peptide cleavage fluorescence | inhibition, % at 20 µM | 4% of 1,900 active | AID 602330;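 note: human MMP-2 activated beforehand with APMA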
Thrombin FP: thrombin (bovine) inhibition counter-screen | shares compounds with Rpn11 block | bovine thrombin cleavage of Ub4-pepOG, fluorescence polarization | inhibition, % at 20 µM | 13% of 1,900 active | AID 602333;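 active = mean inhibition at least 40% at 20 µM, or signal 3 deviations below plate average, so some actives read negative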
Target sequence (P00735 whole entry, looked up): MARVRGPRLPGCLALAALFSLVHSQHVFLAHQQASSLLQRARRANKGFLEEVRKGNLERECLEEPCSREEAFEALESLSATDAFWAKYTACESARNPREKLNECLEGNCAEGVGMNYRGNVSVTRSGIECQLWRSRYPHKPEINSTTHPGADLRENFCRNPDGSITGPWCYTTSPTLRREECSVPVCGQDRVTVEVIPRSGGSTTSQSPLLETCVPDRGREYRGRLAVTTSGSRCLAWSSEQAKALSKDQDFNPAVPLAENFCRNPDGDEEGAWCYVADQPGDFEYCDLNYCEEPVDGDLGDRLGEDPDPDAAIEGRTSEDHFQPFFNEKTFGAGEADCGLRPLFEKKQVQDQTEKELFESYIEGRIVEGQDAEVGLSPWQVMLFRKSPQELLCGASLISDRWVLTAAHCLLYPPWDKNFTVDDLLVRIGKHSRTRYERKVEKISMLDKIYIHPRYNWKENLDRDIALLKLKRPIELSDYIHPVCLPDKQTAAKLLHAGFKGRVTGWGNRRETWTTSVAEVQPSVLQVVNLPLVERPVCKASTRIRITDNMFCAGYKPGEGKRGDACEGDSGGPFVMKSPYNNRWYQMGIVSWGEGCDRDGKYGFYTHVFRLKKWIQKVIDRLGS
Each line names hits and unclear results; the compound was inactive in the other large screens (follow-up assays come after a bar, where shown). In the library only some 2.1% were active in any assay of this set; here they are far more common. Cut-off read from the data, not from the text of the source, unless noted: active = inhibition above about 40%; inactive = the rest.

COc1nc(-c2ccccc2)ccc1-c1noc(-c2cccnc2)n1	Rpn11 block 44 | Rpn11 confirm inactive | MMP-2 counter inactive | Thrombin FP inactive
COc1ccc(-n2nc3c(N4CCC(C(=O)NCc5cccc(C)c5)CC4)nnc(C)c3c2C)cc1	Rpn11 block 71 | Rpn11 confirm 55 | MMP-2 counter inactive | Thrombin FP inactive
CCc1ccc(NC(=O)CN2C(=O)C(=O)N(Cc3ccccc3)C2=O)cc1	none (no result: Rpn11 block, HNF4A DNA FP, Myeloid diff 2)
COc1ccc(O)c(/C=N/NC(=O)c2ccc(OCc3cccc(Br)c3)cc2)c1	Rpn11 block 54, HNF4A DNA FP 44, Myeloid diff 2 inconclusive | Rpn11 confirm 56 | MMP-2 counter inactive | Thrombin FP inactive
COc1ccccc1OC(C)C(=O)Nc1ccccc1C(=O)NCc1cccnc1 (stereo not given)	none
CC(=O)c1ccccc1NC(=O)Cn1c(=O)cnc2ccccc21	Rpn11 block 41.1 | Rpn11 confirm inactive | MMP-2 counter inactive | Thrombin FP inactive
Cc1ccc(/C=N/NC(=O)COc2ccc(Cl)c(C)c2)o1	none
O=C(Nc1ccc(-c2nnc(-c3ccccc3)o2)cc1)C(F)(F)F	Rpn11 block 43 | Rpn11 confirm inactive | MMP-2 counter inactive | Thrombin FP inactive
CC(=O)N1CCCC(N2CCN(c3cccc(C(F)(F)F)c3)CC2)C1 (stereo not given)	none
COc1ccc(-n2c(N)c(C(=O)Nc3c(C)n(C)n(-c4ccccc4)c3=O)c3nc4ccccc4nc32)cc1	Rpn11 block 88 | Rpn11 confirm inactive | MMP-2 counter inactive | Thrombin FP inactive
Cc1cccc2cc(C#N)c(SCC(=O)Nc3ccccc3N3CCOCC3)nc12	Rpn11 block 36, Myeloid diff 2 active | Rpn11 confirm inactive | MMP-2 counter inactive | Thrombin FP inactive
CCc1nnc(NC(=O)CC(C)c2ccccc2)s1 (stereo not given)	none
Cn1c2ccccc2c2cnn(CC(=O)Nc3ccccc3Br)c(=O)c21	none
CN(C)c1ccc(/C=N/NC(=O)c2nnn(-c3nonc3N)c2COc2ccc(F)cc2)cc1	Rpn11 block 138 | Rpn11 confirm inactive | MMP-2 counter inactive | Thrombin FP inactive
COc1ccccc1Cc1c(-c2cccc(Br)c2)nc2ccc(Cl)cn12	Rpn11 block 57.5 (no result: TPT1 inh) | Rpn11 confirm 60.2 | MMP-2 counter inactive | Thrombin FP inactive
N#CCC(=O)N/N=C/c1ccccc1Cl	Rpn11 block 53 | Rpn11 confirm inactive | MMP-2 counter inactive | Thrombin FP inactive
O=C(N/N=C/c1ccc(Cl)c([N+](=O)[O-])c1)c1ccc2c(c1)OCCO2	Rpn11 block 127 (no result: TPT1 inh) | Rpn11 confirm inactive | MMP-2 counter 54 | Thrombin FP inactive
Cc1ccc(CSc2cc(C)[nH]c(=O)n2)cc1	Rpn11 block 64 | Rpn11 confirm inactive | MMP-2 counter inactive | Thrombin FP inactive
Cc1nc2c(sc3nc(N4CCOCC4)c4c(c32)CC(C)(C)OC4)c(-c2ccc(Cl)cc2)c1C(=O)O	Rpn11 block 57.4 | Rpn11 confirm inactive | MMP-2 counter inactive | Thrombin FP inactive
CCN1CCN(Cc2ccc(NC(=O)c3ccc(C)c(NC(=O)c4csc(-c5ccncc5)n4)c3)cc2C(F)(F)F)CC1	Rpn11 block 55 (no result: Myeloid diff 2) | Rpn11 confirm inactive | MMP-2 counter inactive | Thrombin FP inactive
COc1cc(NC(=O)C2=C(N3CCOCC3)/C(=C/c3ccc(Cl)cc3)CC2)cc(OC)c1OC	none
Cc1ccc(S(=O)(=O)N2[C@@H](c3ccc(C#N)cc3)C(C(=O)O)=C[C@H]2CC2CCCC2)cc1	none (no result: TPT1 inh)
COC(=O)[C@]12CCCCC=C1N(Cc1ccccc1)C(=O)[C@H](CC(=O)NCCCN1CCCC1=O)C2	none (no result: TPT1 inh, Rpn11 block)
Cc1ccsc1C(=O)NN=C1CCCCCC1	none
COc1cc(C(=O)N=c2sccn2C)c([N+](=O)[O-])cc1OC	none (no result: TPT1 inh)
S=c1[nH]nc(-c2cc(-c3ccccc3)n[nH]2)n1/N=C/c1c(Cl)cccc1Cl	Rpn11 block 47, Myeloid diff 2 active | Rpn11 confirm 87 | MMP-2 counter 45 | Thrombin FP 52
Cc1ccc(/C=C2\SC(=S)N(CCC(=O)NNC(=O)c3ccncc3)C2=O)cc1	Rpn11 block 44 | Rpn11 confirm inactive | MMP-2 counter inactive | Thrombin FP inactive
O=C(Nc1ncn[nH]1)C(F)(F)C(F)F	none
CCOc1nc(N=C(N)N)nc2c(C)cccc12	Rpn11 block 84 | Rpn11 confirm inactive | MMP-2 counter inactive | Thrombin FP inactive
CCOC(=O)c1c(C)[nH]c(O)c1C=Nc1ccc(Cl)cc1	Rpn11 block 55.1 | Rpn11 confirm inactive | MMP-2 counter inactive | Thrombin FP inactive
N#Cc1cnc(SCC(=O)NNC(=O)COc2cccc3ccccc23)nc1N	TPT1 inh 51.2, Rpn11 block 45.4 | Rpn11 confirm inactive | MMP-2 counter inactive | Thrombin FP inactive
COc1cc(C=c2c3ccccc3n3c2cc(-c2ccccc2)[n+]3C)cc(OC)c1OC	none (no result: TPT1 inh)
CC(C)(C)Nc1cccccc1=O	Rpn11 block 103 | Rpn11 confirm inactive | MMP-2 counter inactive | Thrombin FP inactive
CCc1ccc(CNC(=O)C2CCCN(c3nnc(C)c4c(C)n(-c5ccccc5)nc34)C2)cc1 (stereo not given)	Rpn11 block 60 | Rpn11 confirm inactive | MMP-2 counter inactive | Thrombin FP inactive
C/C=C/c1ccc(OCC(=O)N(CCOC)c2c(N)n(CCCC)c(=O)[nH]c2=O)c(OC)c1	none
COc1cc(S(=O)(=O)N2CCN(Cc3ccc4c(c3)OCO4)CC2)ccc1NC(C)=O	Rpn11 block 65 (no result: TPT1 inh) | Rpn11 confirm inactive | MMP-2 counter inactive | Thrombin FP inactive
Cc1nc(S/C(=C\c2ccc(-c3ccc(C(=O)O)c(Cl)c3)o2)C(=O)O)n[nH]1	Rpn11 block 66.9 (no result: TPT1 inh) | Rpn11 confirm 197.4 | MMP-2 counter inactive | Thrombin FP inactive
CC1(C)CC(=O)C/C(=N\NC(=O)Cc2ccccc2)C1	none
O=C(NNc1ccccc1)NC(Cc1ccccc1)C(=O)O (stereo not given)	none (no result: TPT1 inh)
O=C(Nc1ccc(N2CCCC2)cc1)c1cc(Cl)ccc1Cl	Rpn11 block 77, Myeloid diff 2 active | Rpn11 confirm inactive | MMP-2 counter inactive | Thrombin FP inactive
CC(C)(C)Cc1c(-c2cccc(Cl)c2)nc2ccc(Cl)cn12	Rpn11 block 43.2 (no result: TPT1 inh) | Rpn11 confirm inactive | MMP-2 counter 52.1 | Thrombin FP inactive
C(=N\Nc1nncc2ccccc12)/c1ccccc1	none
COc1ccc([N+](=O)[O-])cc1NC(=O)C(C)OC(=O)C1CCC1 (stereo not given)	none
COc1cccc(S(=O)(=O)N(C)C[C@H]2OCc3cnnn3CCCC(=O)N([C@@H](C)CO)C[C@@H]2C)c1	none (no result: TPT1 inh)
COc1cc([C@H]2c3[nH]c4ccccc4c3C[C@H]3C(=O)N4[C@@H](c5cc(OC)c(OC)c(OC)c5)c5[nH]c6ccccc6c5C[C@H]4C(=O)N23)cc(OC)c1OC	none
c1ccc(CSc2nnc(-c3ccco3)o2)cc1	none

Screening results deposited in PubChem by several laboratories.
